# Inconclusive results are not listed. Activity calls are given as the source filed them. How the source made its calls: active means hit-call score of the fitted dose curve at least 0.9, where 1 is the maximum; inconclusive means response in the unintended direction; inactive means score below 0.9.
# Molecular target: human Peroxisome Proliferator-activated Receptor delta (PPARd) Agonism, conducted at France lab site, PPARD (gene 5467) (UniProt Q03181)
# Assay: ERF_FR_NR_COA_hPPARD: Eurofins (ERF) Nuclear Receptor (NR) Functional Coactivator Assay for human Peroxisome Proliferator-activated Receptor delta (PPARd) Agonism, conducted at France lab site
# Method: ERF_FR_NR_COA_hPPARD is a biochemical, single-readout assay that uses extracted gene-proteins in a cell-free assay. Measurements were taken 2 hours after chemical dosing in a 384-well plate. See PPARdelta Human NHR Functional Agonist Coactivator Assay, Cerep.ERF_FR_NR_COA_hPPARD is an assay component calculated from the ERF_FR_NR_COA_hPPARD assay. It is designed to measure FRET using a type of binding reporter as detected by fluorescence intensity of GW0742 with fluorimetry technology.Data from the assay component ERF_FR_NR_COA_hPPARD was analyzed at the assay endpoint, ERF_FR_NR_COA_hPPARD, in the positive analysis fitting direction relative to DMSO as the negative control and baseline of activity. […]
# Histidine-tagged-PPARdelta (Ligand Binding Domain, 1.7 ul/ml proteins) are mixed with 50 nM biotin-tagged-C33 coactivator and 0.4 ug fluorescence acceptor (anti-histidine antibody coupled-beads) in an incubation buffer containing 20 mM Hepes/NaOH (pH 7.4), 80 mM Nacl, 0.08% Tween 20 and 0.8 mM DTT and 0.08% BSA. […] Thereafter, fluorescence donor (streptavidin coupled-beads) is added at a final concentration of 0.4 ug. Following 120 min incubation at 22C, the signal is measured at lambdaex=680 nm and lambdaem=520 and 620 nm using a microplate reader (EnVision, Perkin Elmer). The results are expressed as a percent of the control response to […] nM GW 0742. […]
# Sequence of human Peroxisome Proliferator-activated Receptor delta (PPARd) Agonism, conducted at France lab site, PPARD (gene 5467) (Q03181 whole entry, looked up): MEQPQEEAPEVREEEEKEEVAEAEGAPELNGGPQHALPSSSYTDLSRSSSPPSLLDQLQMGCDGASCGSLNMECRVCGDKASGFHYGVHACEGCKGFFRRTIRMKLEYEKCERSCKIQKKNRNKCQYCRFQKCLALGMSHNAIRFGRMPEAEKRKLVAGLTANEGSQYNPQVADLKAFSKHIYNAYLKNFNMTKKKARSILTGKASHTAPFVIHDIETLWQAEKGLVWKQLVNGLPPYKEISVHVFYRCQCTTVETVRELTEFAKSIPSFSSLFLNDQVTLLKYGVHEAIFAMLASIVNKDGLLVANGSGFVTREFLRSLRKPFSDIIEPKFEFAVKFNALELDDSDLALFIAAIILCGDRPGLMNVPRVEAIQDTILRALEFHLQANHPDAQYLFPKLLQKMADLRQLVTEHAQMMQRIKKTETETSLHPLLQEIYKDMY
row,Compound,outcome
1,CC(C)(Oc1ccc(C(=O)c2ccc(Cl)cc2)cc1)C(=O)O,inactive
2,O=C(O)CCC(F)(F)C(F)(F)C(F)(F)F,inactive
